Measured values taken from PubChem BioAssay (NCI).
This is part of a sample that, as a whole, favours compounds with a hit. Of some 79,000 tested, about 15% had one in any assay. A number with no mark means an inactive call. Activity calls are given as the source filed them. Cut-off read from the data, not from the text of the source: active = growth inhibition above about 70%; inactive = the rest.

Key:
[1] = NCI Yeast Anticancer Drug Screen. Data for the rad50 strain (AID 155);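 note: 0% = growth of vehicle-only cultures of the same strain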; conditions: S. cerevisiae rad50 strain growth inhibition, stronger effect = higher value
Procedure, shortened: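 DNA repair mutant yeast, compound exposure, growth read-out; inhibition is taken relative to vehicle.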

[2] = NCI Yeast Anticancer Drug Screen. Data for the mec2-1 strain (AID 157); conditions: S. cerevisiae mec2-1 strain, stronger effect = higher value
Procedure, shortened: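 Test agents were screened against the mec2-1 yeast strain, with defined DNA repair or cell cycle alteration. Growth was scored as inhibition against vehicle-only controls.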

[3] = NCI Yeast Anticancer Drug Screen. Data for the sgs1 mgt1 strain (AID 161);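 note: 0% = growth of cultures given vehicle only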; conditions: S. cerevisiae sgs1 mgt1 strain, stronger effect = higher value
Procedure, shortened: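 Inhibition of yeast growth, normalised to vehicle-treated controls, is reported for a strain bearing genetic alterations in DNA damage repair.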

[4] = NCI Yeast Anticancer Drug Screen. Data for the cln2 rad14 strain (AID 165);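 note: 0% = growth equal to vehicle treated cultures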; conditions: S. cerevisiae cln2 rad14 strain, stronger effect = higher value
Procedure, shortened: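 Growth of compound-exposed yeast (cln2 rad14 genotype) measured and expressed as inhibition relative to vehicle.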

[5] = NCI Yeast Anticancer Drug Screen. Data for the bub3 strain (AID 167); conditions: S. cerevisiae bub3 mutant strain, stronger effect = higher value
Procedure, shortened: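 In this screen, a yeast mutant lacking normal mitotic checkpoint function is challenged with compound. Relative growth versus vehicle gives the inhibition value.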

[6] = NCI Yeast Anticancer Drug Screen. Data for the mlh1 rad18 strain (AID 175); conditions: S. cerevisiae mlh1 rad18 strain growth inhibition, stronger effect = higher value
Procedure, shortened: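 In this whole-cell yeast screen, a strain with altered DNA damage repair is challenged with compound, and its growth is measured against matched vehicle-treated controls.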

[7] = at 5.0 µM (retest, dose inferred, filed as 0.5)
[8] = at 50.0 µM (retest, dose inferred, filed as 5.0)

SMILES	growth inhibition [1, 7] [%]	growth inhibition [1, 8] [%]	growth inhibition ([1]; at 50.0 µM)	growth inhibition [2, 7] [%]	growth inhibition [2, 8] [%]	growth inhibition ([2]; at 50.0 µM)	growth inhibition [3, 7] [%]	growth inhibition [3, 8] [%]	growth inhibition ([3]; at 50.0 µM)	growth inhibition [4, 7] [%]	growth inhibition [4, 8] [%]	growth inhibition ([4]; at 50.0 µM)	growth inhibition [5, 7] [%]	growth inhibition [5, 8] [%]	growth inhibition ([5]; at 50.0 µM)	growth inhibition [6, 7] [%]	growth inhibition [6, 8] [%]	growth inhibition ([6]; at 50.0 µM)
COc1ccc(OC)c(/C=C/NC=O)c1	-10	10	-11.4%	-11	-7	13.2%	-12	-2	-6.4%	-15	5	49.2%	-1	-2	-4.35%	5	-24	-0.95%
CCC(C)(O)C#Cc1ccc(C)nc1 (stereo not given)	2	6	16.1%	0	3	9.4%	-2	2	7.7%	0	-1	14.5%	1	-1	13.8%	-12	4	0.4%
Cc1[nH]n(C(N)=S)c(=O)c1N=Nc1ccc([N+](=O)[O-])cc1	-19	35	91.5% (active)	-4	27	51.2%	-4	66	88.2% (active)	-13	33	7.5%	-12	54	51.8%	-6	48	93.4% (active)
CN(C)c1ccc(-c2c(C#N)c(-c3ccccc3)n(NS(=O)(=O)c3ccccc3)c(=O)c2C#N)cc1	19	36	71% (active)	23	32	75.5% (active)	34	50	75.2% (active)	44	53	80.8% (active)	54	51	76.2% (active)	17	31	72.2% (active)
Cc1ccc(-c2n[nH]c(=O)n2/N=C\c2ccccc2)cc1	21	38	40.9%	18	25	21.9%	28	39	50.1%	12	31	15.2%	4	23	23%	17	44	59%
